# From PubChem BioAssay (NCI)
# Compounds without any hit were thinned out: in the full panel of roughly 83,000, 20% have a hit.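 Testing used 96-well plates and a 48-hour single-concentration exposure. Example: -40 means 40% of the starting cells died.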 Values without a mark were called inactive. Activity calls are given as the source filed them. How the source made its calls: active means growth percent below 10; inactive means the rest.
# Assays:
# Assay in all cases: NCI-60 one-dose screen, 48 h (100 = growth as untreated, 0 = no growth, -100 = all killed)
# Conditions in all cases: 10 µM unless noted
# DU-145 prostate = test system: DU-145 prostate
# K-562 leukemia = test system: K-562 leukemia
# MALME-3M melanoma = test system: MALME-3M melanoma
# MDA-MB-231 breast = test system: MDA-MB-231 breast
# RXF 393 renal = test system: RXF 393 renal
# SF-268 CNS = test system: SF-268 CNS
# SF-539 CNS = test system: SF-539 CNS
# UACC-257 melanoma = test system: UACC-257 melanoma
# M14 melanoma = test system: M14 melanoma
# SF-295 CNS = test system: SF-295 CNS
Compound,growth (DU-145 prostate),growth (K-562 leukemia),growth (MALME-3M melanoma),growth (MDA-MB-231 breast),growth (RXF 393 renal),growth (SF-268 CNS),growth (SF-539 CNS),growth (UACC-257 melanoma),growth (M14 melanoma),growth (SF-295 CNS)
C[C@]12CC[C@H]3[C@@H](CC[C@H]4C[C@@H](O)CC[C@@]43C)[C@@H]1CC(=O)C2,107%,94.1%,163%,112%,118%,97.9%,92.7%,104%,108%,
O=C(CN1CCN(c2cccc(Cl)c2)CC1)N1CCN(c2nnc(-c3ccc(Cl)cc3)c(-c3ccc(Cl)cc3)n2)CC1,94.8%,38.8%,105%,86.8%,,89.8%,74.4%,,106%,84.3%
O=C(O)COc1ccc([N+](=O)[O-])cc1Cl,118%,99.5%,107%,115%,108%,109%,98%,91.6%,107%,
COc1cc2cc3cc4cc(OC)c(OC)cc4c(C)[n+]3cc2cc1OC (tested in a mixture with another compound),79.3%,58.1%,86.2%,94.5%,,39.4%,85%,51.1%,78.4%,70.7%
C=C(C)C(C(=O)OCC)(C(=O)OCC)C(C)C,120%,116%,110%,112%,112%,112%,105%,107%,110%,
CC1(C)N=C(N)N=C(N)N1c1cccc(CCCCOc2ccccc2)c1,27.6%,16.2%,43.1%,46.8%,50.2%,27.2%,34.1%,28.7%,23.6%,
O=C1C(Cl)=C(Nc2ccc(Nc3ccccc3)c(NC3=C(Cl)C(=O)c4ccccc4C3=O)c2)C(=O)c2ccccc21,104%,41.4%,39.4%,58.5%,74.3%,72.7%,42.5%,79.8%,118%,
CCN(CC)CCNc1ncnc2c1cnn2-c1ccc(Cl)cc1,94.5%,45%,88.9%,61.1%,,81.7%,70%,,,85.7%
CCCCS(=O)(=O)c1cc(Nc2ccc(O)c3c2C(=O)c2ccccc2C3=O)ccc1C,42.1%,67%,2.26% (active),71.8%,76.1%,84.5%,86.8%,75.8%,21%,
O=[N+]([O-])c1ccc(-c2ncc(-c3ccc(O)cc3O)[nH]2)cc1,143%,95.6%,218%,104%,,101%,118%,-43.6% (active),135%,
Cn1c2ccccc2c2ccccc21,106%,89.3%,101%,108%,111%,103%,108%,94.8%,99.3%,
Cc1c([C@H](C(Cl)Cl)[C@H](O)[C@H]2C[C@H](C)C(=O)O2)ccc2c1C(=O)[C@H]1[C@H]2C[C@@H](Br)[C@@]23O[C@@H](CO[C@H]2O)CC13C (stereo not given in full),-34.9% (active),7.69% (active),77.9%,4.9% (active),15.5%,33%,,61.9%,33.2%,
Cc1[nH]n(C(=S)Nc2nc3cc(Cl)c(F)cc3s2)c(=O)c1N=Nc1ccc(F)c(Cl)c1,154%,89.5%,139%,93.5%,,90%,108%,-34.2% (active),114%,
O=C1CSC(c2ccccc2Cl)N1c1nnc(-c2ccncc2)o1 (stereo not given),106%,104%,120%,97.7%,101%,99.5%,,98.2%,96.8%,
O=C(Oc1ccccc1)c1ccccc1Cl,114%,107%,101%,111%,110%,,94.2%,102%,102%,110%
COC(=O)[C@H](Cc1cn(C)cn1)NC(=O)[C@@H](NC(=O)Nc1cc(C(F)(F)F)cc(C(F)(F)F)c1)C(C)(C)C,-92.3% [100 µM] (active),-12.5% [100 µM] (active),-86.9% [100 µM] (active),-89.6% [100 µM] (active),-87.4% [100 µM] (active),-90.4% [100 µM] (active),-84.4% [100 µM] (active),-74.2% [100 µM] (active),-85.2% [100 µM] (active),
CC(=O)Nc1ccc(CC#N)cc1Br,107%,111%,101%,112%,,106%,103%,103%,105%,105%
CC(CCN1CCN(CCC(C)CC(C)(C)C)C1CC(C)CC(C)(C)C)CC(C)(C)C (stereo not given),103%,58.2%,99.2%,105%,,91.5%,91.5%,107%,100%,114%
COC(=O)c1cc(Nc2ccc(O)c3c2C(=O)c2c([N+](=O)[O-])ccc(O)c2C3=O)cc(C(=O)OC)c1,-59.1% (active),72.9%,-51.1% (active),90.4%,51.9%,55.1%,84%,12.1%,-66.5% (active),
CCOc1ccccc1/C=N\N=C(N/N=C/c1ccccc1OCC)N/N=C/c1ccccc1OCC,16.1%,21.4%,24.1%,9.5% (active),19.2%,,,7.38% (active),32.3%,9.61% (active)
O=C(c1ccccc1)c1ccccc1-c1ccccc1,51.1%,14.5%,49.4%,42.1%,,45.4%,20.4%,55.4%,0.878% (active),17.1%
CNc1ccc(Nc2ccc(S(=O)(=O)O)cc2)c2c1C(=O)c1ccccc1C2=O,112%,101%,110%,111%,104%,114%,101%,107%,112%,
CC(O)CCC(C)[N+](=O)[O-] (stereo not given),111%,99.9%,106%,110%,119%,104%,99%,102%,106%,
COc1ccc(C(=O)c2no[n+]([O-])c2C(=O)c2ccc(OC)cc2)cc1,81.1%,-100% (active),-69.5% (active),57.4%,,-38.5% (active),89.3%,13.4%,,92.8%
CC(Br)c1nc2ccccc2cc1C(N)=O (stereo not given),102%,90.9%,101%,118%,109%,104%,103%,119%,109%,
N#CCc1ncc(-c2ccc(C(F)(F)F)cc2)c(NC2CCCCCC2)n1,28.5% [100 µM],4.45% [100 µM] (active),25.7% [100 µM],37.4% [100 µM],36.4% [100 µM],30.5% [100 µM],67.2% [100 µM],23.3% [100 µM],19% [100 µM],
CCCCCCCCc1ccc(CCC(N)(CO)CO)cc1,3.12% (active),-25.2% (active),26.2%,-24.1% (active),,20.3%,17.3%,53.7%,50%,67.9%
N=C(N)N=Nc1ccc(NN=C(N)N)cc1,95.4%,96.2%,138%,86.2%,81.6%,,,94%,78.6%,101%
CC(=N\N=C(N)N)/C(=N/N=C(N)N)c1ccccc1,51.7%,91.3%,99.2%,116%,104%,,74.6%,93.2%,88.6%,99.1%
COc1cc(/C(=C2/O[C@@H]([C@H]3COC(C)(C)O3)[C@H]3OC(C)(C)O[C@@H]23)c2ccc3c(c2)OCO3)cc(OC)c1OC,60.2%,40.8%,29.1%,21.9%,,72%,25.2%,58.8%,93.7%,76.1%
